According to PubChem BioAssay (NCATS):
Results filed as inconclusive are left out. Entries that show only a call come without a potency. Calls of active or inactive are those of the source. Calls follow the shape of the dose curve; as a rule, active = well fitted curve in the direction sought with a large enough effect; inconclusive = small, poorly fitted or top-dose-only effect, or another doubt; inactive = no such curve, though single readings can be large; an effect the other way counts as inactive or inconclusive.

How the values were obtained:
[1] = P-glycoprotein substrates identified in KB-3-1 adenocarcinoma cell line, qHTS therapeutic library screen (AID 1346986); also: nearly all actives have a fitted effect of over 60% in size;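 also: potency is for cytotoxicity meaning loss of cell viability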
Outline: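 Dose-response cytotoxicity, KB-3-1 vs P-gp-high KB-8-5-11, no colchicine in assay medium. Read: CellTiter-Glo at 72 h.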

[2] = P-glycoprotein substrates identified in KB-8-5-11 adenocarcinoma cell line, qHTS therapeutic library screen (AID 1346987); also: nearly all actives have a fitted effect of over 65% in size
Outline: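 Human cervical adenocarcinoma KB-8-5-11 cells, selected in colchicine to over-express P-gp and assayed without it, were exposed for 72 h to titrated compounds. An ATP-based luminescent viability signal gave AC50.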
Potency is read from the fitted curve at half-maximal effect.

SMILES | Potency [1] | Potency [2] | outcome [1] | outcome [2]
COC(=O)CCSCc1ccc(-c2onc(C)c2NC(=O)OC(C)c2ccccc2Cl)cc1 (stereo unspecified) | inactive | inactive | – | –
O=C(O)/C=C/c1ccc(O)c(O[C@@H]2O[C@H](CO)[C@@H](O)[C@H](O)[C@H]2O)c1 | inactive | inactive | – | –
C=C1[C@@H]2CC[C@@H]3[C@@](CCC4C(C(=O)O)(C(=O)O)C[C@@H](O[C@@H]5O[C@H](CO)[C@@H](O)[C@H](O)[C@H]5OC(=O)CC(C)C)C[C@]43C)(C2)[C@H]1O (stereo partly specified) | inactive | inactive | – | –
COC(=O)C1=COC(OC2OC(CO)C(O)C(O)C2O)C2C1C=CC2(O)CO (stereo unspecified) | inactive | inactive | – | –
C=C1C(=O)OC2CC3(C)C(CC12)C(C)=CC(O)C3OC(C)=O (stereo unspecified) | inactive | inactive | – | –
C[C@@H]1N[C@H]2N(C1=O)c1ccccc1[C@@]2(O)C[C@@H]1C(=O)N[C@@H](C)c2nc3ccccc3c(=O)n21 | inactive | inactive | – | –
CCn1c(=O)c(-c2ccn[nH]2)cc2c(C)nc(N)nc21 | 3660 nM (active) | 2910 nM (active) | – | –
OC[C@H]1O[C@@H](OCCc2ccccc2)[C@H](O[C@@H]2OC[C@](O)(CO)[C@H]2O)[C@@H](O)[C@@H]1O | inactive | inactive | – | –
COc1cc2c(cc1OC)CC(=O)N(CCCNC[C@H]1Cc3cc(OC)c(OC)cc31)CC2 | inactive | inactive | – | –
CC(C)(O[C@@H]1O[C@H](CO)[C@@H](O)[C@H](O)[C@H]1O)C(OC(=O)/C=C\c1ccc(O)cc1)C(=O)OCc1ccc(O[C@@H]2O[C@H](CO)[C@@H](O)[C@H](O)[C@H]2O)cc1 (stereo partly specified) | inactive | inactive | – | –
CC1=C(/C=C/C(C)=C\C=C\C(C)=C/C(=O)O)C(C)(C)CCC1 | inactive | inactive | – | –
C=C1CC[C@@H]2[C@](C)(CO[C@@H]3O[C@H](CO)[C@@H](O)[C@H](O)[C@H]3O)[C@H](O)CC[C@@]2(C)[C@@H]1C/C=C1/C(=O)OC[C@H]1O | inactive | inactive | – | –
COc1ccc(C2(O)c3ccccc3NC(=O)C2O)cc1 (stereo unspecified) | inactive | inactive | – | –
CCCCNc1ncc2c(-c3ccc(F)cc3)nn(CC3CCC(N)CC3)c2n1 (stereo unspecified) | 2000 nM (active) | 1780 nM (active) | – | –
CC1(C)CC[C@]2(C(=O)O[C@@H]3O[C@H](CO)[C@@H](O)[C@H](O)[C@H]3O)CC[C@]3(C)C(=CCC4[C@@]5(C)C[C@@H](O)[C@H](O)[C@](C)(C=O)C5CC[C@]43C)[C@@H]2[C@@H]1O (stereo partly specified) | inactive | inactive | – | –
CCN1CCN(Cc2ccc(NC(=O)c3ccc(C)c(NC(=O)c4cncc(-c5cccs5)c4)c3)cc2C(F)(F)F)CC1 | 2060 nM (active) | 7310 nM (active) | – | –
O=c1[nH]ccc2cc(OC3CCNCC3)ccc12 | inactive | inactive | – | –
CC1CCC2C(C)(C)[C@@H](O)CC[C@]2(C)C12Cc1c(O)cc3c(c1O2)CN(C(CCC(=O)O)C(=O)O)C3=O (stereo partly specified) | inactive | inactive | – | –
CC(=O)/C=C/[C@H]1[C@](C)(O)[C@@H](O)[C@H](OC(C)=O)C2C(C)(C)CCC[C@@]21C (stereo partly specified) | inactive | inactive | – | –
C[C@H](NC(c1cccc(C[P+](=O)O)c1)[C@H](C)O)c1ccc(Cl)c(Cl)c1 (stereo partly specified) | inactive | inactive | – | –
CC(=O)OC1C[C@@]2(C)[C@@H](CC[C@@H](C)[C@]23Cc2c(O)cc4c(c2O3)CNC4=O)C(C)(C)[C@@H]1O (stereo partly specified) | inactive | inactive | – | –
COc1cc2c(cc1O)[C@H](c1ccc(O[C@@H]3O[C@H](CO)[C@@H](O)[C@H](O)[C@H]3O)c(OC)c1)[C@@H](CO)[C@](O)(CO)C2 | inactive | inactive | – | –
CC1(C)C[C@H](O)C[C@@]2(C)OC(=O)C=C12 | inactive | inactive | – | –
CCC[C@@H]1O[C@@H]2C[C@H]3[C@@H]4CCC5=CC(=O)C=C[C@]5(C)[C@H]4[C@@H](O)C[C@]3(C)[C@]2(C(=O)CO)O1 | inactive | inactive | – | –
COc1c2c(c(C)c3c1C(=O)OC3)OC1(C)CC(O)C34OC(OC)(OC3(C)C)C(O)CC4(C)C1C2 (stereo unspecified) | inactive | inactive | – | –
C=C(C(=O)O)C1CCC2(C)CCCC(C)(O)C2C1 (stereo unspecified) | inactive | inactive | – | –
CC1(C)CC[C@@]2(C(=O)O[C@@H]3O[C@H](CO)[C@@H](O)[C@H](O)[C@H]3O)C(C1)C1=CCC3[C@@]4(C)CC[C@@H](O[C@@H]5O[C@H](C(=O)O)[C@@H](O[C@@H]6OC[C@@H](O)[C@H](O)[C@H]6O)[C@H](O[C@@H]6OC[C@](O)(CO)[C@H]6O)[C@H]5O)C(C)(C)C4CC[C@@]3(C)[C@]1(C)C[C@H]2O (stereo partly specified) | – | – | inactive [at 9.29 µM] | inactive [at 9.29 µM]
CCCOC(c1cc2nccc(C(=O)O)c2[nH]1)c1ccccc1Cl (stereo unspecified) | inactive | inactive | – | –
